# Laboratory results: PMC5540273 (PLoS ONE, 2017)
# Tested on: IRAK4
# Conditions: concentration: 1 μM, replicates: in singlicate; n = 1
# 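Note: KINOMEscan kinase panel screen.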
row,Compound,%Inh [%]
1,Cc1ccccc1COc1cc(-n2cnc3cc(Cl)ccc32)sc1C(N)=O [GW813349],17
2,COc1cc2ncn(-c3cc(OCCCc4ccccc4)c(C(N)=O)s3)c2cc1OC [GSK205189],0
3,COc1cc2ncn(-c3cc(OCc4ccncc4Br)c(C(N)=O)s3)c2cc1OC [GW854278],3
4,O=C1NC(=O)C(c2ccccc2)=C1Nc1cccc(O)c1 [SB-390534],0
5,Cc1cccc(-c2nc(Nc3ccc4c(cnn4C)c3)c3ccccc3n2)n1 [GW876731],0
6,COc1ccc(CNC(=O)NC2CCN(c3ccnc(Nc4ccc(F)cc4)n3)C2)cc1 (stereo not shown) [GSK1379706],0
7,O=C(NCCNc1ccnc(Nc2ccc(F)cc2)n1)Nc1ccc2c(c1)OCO2 [GSK1379882],0
8,CCS(=O)(=O)c1ccc(OC)c(Nc2ncc(-c3ccc(F)cc3)o2)c1.Cl [GW591947],3
9,COC(=O)c1c(-c2ccccc2)c2cc(Br)ccc2c(=O)n1Cc1ccc(NC(=O)CCC(=O)O)cc1,16
10,O=C(Nc1n[nH]c2cc(-c3ccccc3F)ccc12)C1CC1 [SB-733371],0
11,Cc1nn2c(=O)cc(N3CCOCC3)nc2n1Cc1cccc(Cl)c1Cl [GSK2342769],16
12,O=c1cc(N2CCOCC2)nc2n(Cc3ccc(F)c(Cl)c3)ccn12 [GSK2297099],16
13,Cc1nnc(-c2ccc(C)c(-c3ccc(C(=O)O)cc3)c2)o1 [GW608005],13
14,Cc1c(Cn2c(C)nn3c(=O)cc(N4CCO[C@H](C)C4)nc23)cccc1C(F)(F)F [GSK2373690],24
15,Nc1ncnc2c1ncn2-c1cccc(F)c1 [SKF-97560],30
16,Nc1ncnc2c1ncn2-c1ccc(Cl)cc1 [AH2635],0
17,CC(C)(C)c1ccc(C(=O)Nc2cn3cc(-c4ccccc4)ccc3n2)cc1,13
18,Nc1nc(-c2ccccc2F)c(-c2ccnc3ccccc23)s1 [GW560459],15
19,CCC(=O)c1c(-c2ccccc2)c2cc(Cl)ccc2c(=O)n1Cc1cc(C(=O)NC2CC2)n(C)n1,20
20,CCS(=O)c1ccc(-c2coc3ccc(-c4nnc(C)o4)cc23)cc1 (stereo not shown),9
21,COc1ccc(-c2cc3c(C)nc(N)nc3n([C@H]3CC[C@H](OCCO)CC3)c2=O)cn1,3
22,O=C(Nc1ccc2c(c1)OCO2)NC1CCN(c2ccnc(NCc3ccc(F)cc3)n2)CC1 [GSK1379859],0

# Tested on: ITK
# Conditions: concentration: 1 μM, replicates: in singlicate; n = 1
row,Compound,%Inh [%]
1,COc1cc2ncn(-c3cc(OCc4ccncc4)c(C(N)=O)s3)c2cc1OC [GSK336313],4
2,OCCCNc1nccc(-c2c(-c3cccc(C(F)(F)F)c3)nn3cc(C(F)(F)F)ccc23)n1 [GW630813],0
3,Cc1ccc(Oc2ccc(Nc3ncnc4cc[nH]c34)cc2C)cn1,0
4,COc1cc(Nc2nccc(N3CCC(NC(=O)C(C)c4ccc(Cl)cc4)C3)n2)cc(OC)c1OC (stereo not shown) [GSK1379757],11
5,Nc1nc(N)c2nc(-c3ccccc3)[nH]c2n1 [SKF-12778],8
6,COc1cc(OC)cc(-c2cc3cnc(N)nc3nc2NC(=O)NC(C)(C)C)c1,0
7,COc1cc2nccc(Nc3cccc(Oc4ccccc4)c3)c2cc1OC.Cl [GW284543],13
8,CCn1c(-c2ccoc2)nc2cnccc21 [SB-733887],9
9,CCn1c(-c2nonc2N)nc2ccccc21 [SB-693162/GW549034],0
10,COC(=O)c1c(-c2ccccc2)c2cc(C)ccc2c(=O)n1Cc1ccccc1,1
11,CCCNC(=O)Nc1ccc(Oc2ncnc3ccn(C)c23)cc1,5
12,COc1ccc(-c2coc3ccc(-c4nnc(SCc5cccc(C#N)c5)o4)cc23)cc1,0
13,CCC(=O)c1c(-c2ccccc2)c2cc(Cl)ccc2c(=O)n1Cc1cc(S(C)(=O)=O)n(CC(F)F)n1,0
14,CN1C(=O)C(Nc2ccccc2)=C(c2ccccc2)C1=O [SB-300079],0
15,Cc1ccccc1COc1cc(-n2cnc3cc(Cl)ccc32)sc1C(N)=O [GW813349],13
16,COc1cc2ncn(-c3cc(OCCCc4ccccc4)c(C(N)=O)s3)c2cc1OC [GSK205189],5
17,COc1cc2ncn(-c3cc(OCc4ccncc4Br)c(C(N)=O)s3)c2cc1OC [GW854278],0
18,O=C1NC(=O)C(c2ccccc2)=C1Nc1cccc(O)c1 [SB-390534],0

row,Compound,%Inh [%]
1,Cc1cccc(-c2nc(Nc3ccc4c(cnn4C)c3)c3ccccc3n2)n1 [GW876731],0
2,COc1ccc(CNC(=O)NC2CCN(c3ccnc(Nc4ccc(F)cc4)n3)C2)cc1 (stereo not shown) [GSK1379706],8
3,O=C(NCCNc1ccnc(Nc2ccc(F)cc2)n1)Nc1ccc2c(c1)OCO2 [GSK1379882],9
4,CCS(=O)(=O)c1ccc(OC)c(Nc2ncc(-c3ccc(F)cc3)o2)c1.Cl [GW591947],0
5,COC(=O)c1c(-c2ccccc2)c2cc(Br)ccc2c(=O)n1Cc1ccc(NC(=O)CCC(=O)O)cc1,12
6,O=C(Nc1n[nH]c2cc(-c3ccccc3F)ccc12)C1CC1 [SB-733371],0
7,Cc1nn2c(=O)cc(N3CCOCC3)nc2n1Cc1cccc(Cl)c1Cl [GSK2342769],14
8,O=c1cc(N2CCOCC2)nc2n(Cc3ccc(F)c(Cl)c3)ccn12 [GSK2297099],1
9,Cc1nnc(-c2ccc(C)c(-c3ccc(C(=O)O)cc3)c2)o1 [GW608005],4
10,Cc1c(Cn2c(C)nn3c(=O)cc(N4CCO[C@H](C)C4)nc23)cccc1C(F)(F)F [GSK2373690],26
11,Nc1ncnc2c1ncn2-c1cccc(F)c1 [SKF-97560],6
12,Nc1ncnc2c1ncn2-c1ccc(Cl)cc1 [AH2635],0
13,CC(C)(C)c1ccc(C(=O)Nc2cn3cc(-c4ccccc4)ccc3n2)cc1,12
14,Nc1nc(-c2ccccc2F)c(-c2ccnc3ccccc23)s1 [GW560459],3
15,CCC(=O)c1c(-c2ccccc2)c2cc(Cl)ccc2c(=O)n1Cc1cc(C(=O)NC2CC2)n(C)n1,0
16,CCS(=O)c1ccc(-c2coc3ccc(-c4nnc(C)o4)cc23)cc1 (stereo not shown),0
17,COc1ccc(-c2cc3c(C)nc(N)nc3n([C@H]3CC[C@H](OCCO)CC3)c2=O)cn1,0
18,O=C(Nc1ccc2c(c1)OCO2)NC1CCN(c2ccnc(NCc3ccc(F)cc3)n2)CC1 [GSK1379859],0
